Source: PubChem BioAssay
NOMO-1 viab: STK33 inhibitor candidate reducing NOMO-1 cell viability; hit rate 7.5% among 37,000; inhibition, % (concentration not given with the values); NOMO-1 AML viability, CellTiter-Glo luminescence, 72 h; in the data active = inhibition above about 80%; inconclusive = no clear call, values can overlap the other calls
Shh pathway inh: Sonic Hedgehog pathway inhibition. Shh-LIGHT2 Gli-luciferase reporter, 30 h. inhibition, % (test concentration not listed). hit rate 2.1% among 22,000. AID 2313;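 active = mean inhibition across valid replicates above about 65%, limit read from the data; inconclusive = mean under the limit, yet half or more replicates past it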;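 note: pathway switched on by Shh-conditioned medium diluted 1 in 25 in low serum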
MITF inhib: MITF inhibition. inhibition, % (test concentration not listed). hit rate 0.28% among 37,000. AID 2240. TRPM1 promoter luciferase, luminescence, 24 h; in the data active = inhibition above about 85%; inconclusive = no clear call, values can overlap the other calls; inactive = below about 68%;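 note: human melanocyte line stably carrying TRPM1 promoter luciferase reporter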
* = called active by the depositor; ? = inconclusive; nt = no result shown. Hits are enriched below; roughly 7.8% of the tested compounds scored in any of these assays.

SMILES	NOMO-1 viab	Shh pathway inh	MITF inhib
C[C@@H]1CCCCO[C@H](CN(C)Cc2ccccc2)[C@@H](C)CN([C@H](C)CO)C(=O)c2cc(NS(=O)(=O)c3ccccc3)ccc2O1	27	-24	6
CC(=O)OCC(=O)[C@H]1CCC2C3CCC4=CC(=O)CC[C@]4(C)C3CC[C@@]21C (some centres not stated)	27	18	7
Cc1cc([N+](=O)[O-])nn1CC(=O)Nc1cc(F)ccc1F	4	nt	7
C[C@@H]1CN([C@H](C)CO)C(=O)c2cccc(NC(=O)c3ccc(-c4nccs4)cc3)c2O[C@@H]1CN(C)Cc1ccc(Oc2ccccc2)cc1	89*	71*	21
C[C@@H]1CN([C@H](C)CO)C(=O)Cc2cc(NC(=O)Nc3ccc(C(F)(F)F)cc3)ccc2O[C@@H]1CN(C)Cc1ccc(C(=O)O)cc1	16	nt	-6
COc1ccc(S(=O)(=O)N(C)C[C@@H]2Oc3c(NC(=O)CCCCCC(=O)Nc4ccccc4N)cccc3C(=O)N([C@H](C)CO)C[C@H]2C)cc1	100*	nt	7
COc1ccc(S(=O)(=O)Nc2ccc3c(c2)C(=O)N([C@H](C)CO)C[C@@H](C)[C@H](CN(C)S(C)(=O)=O)O3)cc1	-3	nt	-18
C[C@@H]1CCCCO[C@H](CN(C)Cc2ccc3c(c2)OCO3)[C@@H](C)CN([C@H](C)CO)C(=O)c2cc(NC(=O)Nc3ccc(C(F)(F)F)cc3)ccc2O1	84*	27	-18
C[C@H](CO)N1C[C@H](C)[C@@H](CN(C)Cc2ccc(-c3ccccc3)cc2)Oc2ccc(NC(=O)CCN3CCOCC3)cc2C1=O	17	16	-5
Cc1nc(SCC(=O)c2ccc(Cl)cc2)c2c3c(sc2n1)CCCC3	-24	nt	-53
Cc1cc(Cl)ccc1NC(=O)CCCN1C(=O)c2ccccc2C1=O	-24	nt	2
Cc1ccc(C(Nc2ccccn2)c2ccc3ccc(C)nc3c2O)cc1 (configuration not stated)	132*	nt	54
COc1ccccc1NC(=O)/C=C\c1ccco1	107*	68*	-61
CCn1c(SCC(=O)c2ccccc2)nnc1-c1cccnc1	-1	nt	-67
COc1ccc(NC(=O)Nc2cccc3c2O[C@@H](CN(C)C(=O)Nc2ccc(C(F)(F)F)cc2)[C@H](C)CN([C@@H](C)CO)C3=O)cc1	18	7	-5
C[C@@H]1CN([C@H](C)CO)C(=O)c2cccc(NC(=O)Nc3ccc(C(F)(F)F)cc3)c2O[C@@H]1CN(C)C(=O)Nc1ccccc1	105*	16	13
C[C@H]1CN([C@@H](C)CO)C(=O)Cc2cc(NS(=O)(=O)c3ccc(Cl)cc3)ccc2O[C@H]1CN(C)Cc1ccc(-c2ccccc2)cc1	111*	32	26
Cc1ccc(S(=O)(=O)/C=C/C#N)cc1	142*	98*	89*
O=C(Cc1ccccc1)NC1CCCCCC1	11	-14	-23
C[C@@H]1CN([C@@H](C)CO)C(=O)Cc2cc(NC(=O)NC3CCCCC3)ccc2O[C@@H]1CN(C)Cc1ccc2c(c1)OCO2	39	18	-5
Cc1cccc(-c2nnc(SCC(=O)Nc3c(Cl)cc(Cl)cc3Cl)o2)c1	-15	nt	8
C[C@H]1CN([C@@H](C)CO)C(=O)Cc2cc(NC(=O)Nc3ccc(F)cc3)ccc2O[C@H]1CN(C)CC1CCCCC1	105*	-18	-22
Cn1c(SCC(=O)Nc2ccc(Oc3ccccc3)cc2)nnc1-c1ccc([N+](=O)[O-])cc1	47	nt	23
C[C@H](CO)N1C[C@H](C)[C@H](CN(C)Cc2ccc(C(=O)Nc3ccccc3N)cc2)Oc2ccc(NC(=O)C3CC3)cc2C1=O	?	nt	-13
C[C@@H]1CN([C@H](C)CO)C(=O)c2cc(NC(=O)C3CCCCC3)ccc2O[C@@H]1CN(C)Cc1ccc(C(=O)Nc2ccccc2N)cc1	?	nt	-10
SMILES	NOMO-1 viab	Shh pathway inh	MITF inhib
C[C@@H]1CCCCO[C@H](CN(C)S(=O)(=O)c2ccc(F)cc2)[C@@H](C)CN([C@H](C)CO)C(=O)c2cc(NC(=O)Nc3ccc(C(F)(F)F)cc3)ccc2O1	98*	20	18
CC(C)NC(=O)Nc1ccc2c(c1)CC(=O)N([C@H](C)CO)C[C@H](C)[C@H](CN(C)CC1CCCCC1)O2	35	-14	-11
COC(=O)COc1cccc(NC(=O)c2cccs2)c1	137*	nt	-8
CC(C)(C)c1cc(-c2cccs2)c(C#N)c(SCC(=O)Oc2ccccc2)n1	18	65*	-6
CCN(CC(=O)Nc1cccc(F)c1)S(=O)(=O)c1ccc(Cl)cc1	2	nt	21
CC1CCC(C(C)C)C(=O)/C1=C/c1ccc(N)cc1 (configuration not stated)	?	nt	-76
C[C@@H]1CN([C@@H](C)CO)C(=O)Cc2cc(NC(=O)Cn3cnnn3)ccc2O[C@@H]1CN(C)C	23	-17	-22
COC(=O)Nc1nc2ccc(-c3n[nH]c(=O)c4ccccc34)cc2[nH]1	108*	-16	-8
C[C@@H]1CN([C@H](C)CO)C(=O)c2cc(NS(=O)(=O)c3ccc(F)cc3)ccc2O[C@@H]1CN(C)C(=O)Nc1ccc2c(c1)OCO2	-7	nt	-8
CCOC(=O)c1cc(C#N)c(Nc2ccccc2OC)nc1C(F)(F)F	23	-30	-1
